The nature of assay [1]: small molecules captured by biotinylated probe aFSTL3 – biochemical, small-molecule microarray, fluorescence 635/667, stem cell growth factor project, primary screen (AID 1064).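 Further: measures binding of the biotinylated anti-FSTL3 antibody to printed compounds.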 The conditions noted are these: higher = more signal.
The nature of assay [2]: binders from COS7 lysate, DM2A8 probe, primary screen, torsin A project, cell lysate, small-molecule microarray, fluorescence 635/667 (AID 1065). The settings on record: higher = more signal, COS7 lysate expressing mutant human TOR1A.
Assay [3] is described as follows: small molecules captured by biotinylated probe aFGF2 – biochemical, small-molecule microarray, fluorescence 635/667, stem cell growth factor project, primary screen (AID 1067).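 Further: measures binding of biotinylated aFGF2 protein to printed compounds on slides; z-score merges feature fluorescence and signal-to-noise across triplicate slides.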 The settings on record: higher = more signal.
Assay [4] is described as follows: small molecules captured by biotinylated probe aFGF10 – biochemical, small-molecule microarray, fluorescence 635/667, stem cell growth factor project, primary screen (AID 1071).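 Further: score merges 667 nm spot intensity and signal to noise from triplicate slides.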 The conditions noted are these: higher = more signal.
Assay [5] concerns the target Neurogenic locus notch homolog protein 2 (Homo sapiens) (UniProt Q04721). Kind of assay: small molecules binding Notch2 protein – biochemical, small-molecule microarray, 635 nm fluorescence, stem cell growth factors, primary screen (AID 1073). The conditions noted are these: higher = more signal.
The target in assay [6] is Pro-neuregulin-1, membrane-bound isoform (Homo sapiens) (UniProt Q02297). Kind of assay: small molecules binding neuregulin-1 protein – biochemical, small-molecule microarray, fluorescence 635/667, psychiatric disease protein project, primary screen (AID 1075).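 Further: score combines 667 nm spot fluorescence with signal to noise.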 The settings on record: NRG1 binding, 635 nm fluorescence, higher = more signal.
Pro-neuregulin-1, membrane-bound isoform (Homo sapiens), sequence (Q02297 whole entry, looked up, the tested form may be a part, canonical isoform): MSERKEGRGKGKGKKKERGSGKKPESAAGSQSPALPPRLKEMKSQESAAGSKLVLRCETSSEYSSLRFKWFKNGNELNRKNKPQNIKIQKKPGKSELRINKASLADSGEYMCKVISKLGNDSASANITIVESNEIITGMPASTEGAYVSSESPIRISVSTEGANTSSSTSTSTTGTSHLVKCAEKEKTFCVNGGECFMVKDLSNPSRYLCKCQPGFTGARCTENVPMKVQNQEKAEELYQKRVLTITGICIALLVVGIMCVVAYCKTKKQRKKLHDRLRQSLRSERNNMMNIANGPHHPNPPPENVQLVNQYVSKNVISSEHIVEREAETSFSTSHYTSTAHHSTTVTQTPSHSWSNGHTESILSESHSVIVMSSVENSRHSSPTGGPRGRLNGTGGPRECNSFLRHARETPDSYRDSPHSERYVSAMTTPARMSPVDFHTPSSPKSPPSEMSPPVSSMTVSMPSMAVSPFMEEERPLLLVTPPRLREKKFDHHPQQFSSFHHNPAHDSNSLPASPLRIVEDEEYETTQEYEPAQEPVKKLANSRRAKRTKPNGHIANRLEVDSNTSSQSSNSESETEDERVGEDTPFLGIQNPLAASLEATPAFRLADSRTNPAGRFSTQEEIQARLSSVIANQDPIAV
The test system of assay [7] is Neuregulin-1 EGF-like domain. Kind of assay: small molecules binding NRG1 EGF domain – biochemical, small-molecule microarray, 635 nm fluorescence, primary screen (AID 1081).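 Further: binding of the protein to compounds printed on small-molecule microarray slides.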 The conditions noted are these: higher = more signal.
Assay [8] in a line: FRG1 expression reporter modulators in myotubes – cell-based, C2C12 myotubes, firefly/Renilla luciferase, luminescence, FRG1 inhibition for FSHD, primary screen (AID 1084). The conditions noted are these: FRG1 promoter luciferase, higher = more signal, called active from +8 up or from −8 down.
Assay [9] is described as follows: small molecules captured by biotinylated probe aFST – biochemical, small-molecule microarray, fluorescence 635/667, stem cell growth factor project, primary screen (AID 1086).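 Further: score merges 667 nm fluorescence with signal-to-noise of each printed compound spot.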 The conditions noted are these: higher = more signal.
Assay [10] in a line: binders of probe aHhip on microarray, primary screen, stem cell growth factor project, biochemical, small-molecule microarray, fluorescence 635/667 (AID 1087).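 Further: score merges spot fluorescence at 667nm with spot signal to noise ratio.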 The settings on record: higher = more signal.
In assay [11] the test system is PRMT1 (protein arginine N-methyltransferase 1). Kind of assay: small molecules binding arginine methyltransferase PRMT1 – biochemical, small-molecule microarray, 635 nm fluorescence, primary screen (AID 1088).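 Further: binding of Prmt1 protein to compounds spotted on small-molecule microarray slides.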 The settings on record: higher = more signal.
Assay [12] in a line: growth effects on S. cerevisiae YJM789 – YJM789 clinical isolate, OD600, 24 h, basal, primary screen (AID 1089).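 Further: growth of clinical yeast isolate S. cerevisiae YJM 789 seeded 1000 cells per well; test concentration not given here.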 The settings on record: higher = more signal, called active from +8 up or from −8 down.
A short description of assay [13]: S. pombe growth modifiers, basal conditions – strain 972, OD600, 24 h, no modulator, primary screen (AID 1090).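 Further: basal condition with compound alone and no growth modifier present; test concentration not given here.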 The conditions noted are these: S. pombe 972 growth, higher = more signal, called active from +8 up or from −8 down.
Assay [14] in a line: budding yeast growth modifiers under rapamycin – strain BY4716, OD600, 96 h, primary screen (AID 1091). Further: test concentration not given here. The settings on record: S. cerevisiae BY4716 + rapamycin, higher = more signal, called active from +8 up or from −8 down.
Assay [15] addresses Torsin-1A-interacting protein 2 (Homo sapiens) (UniProt Q8NFQ8). Kind of assay: small molecules binding lysate-expressed LULL1 – cell lysate, human LULL1 lysate, 635/667 nm fluorescence, primary screen (AID 1092).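 Further: probe is lysate of COS7 cells overexpressing human LULL1; score merges per-feature 667 nm fluorescence with signal-to-noise.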 The conditions noted are these: small-molecule microarray, hLULL1 lysate binding, 635 nm fluorescence; higher = more signal.
Assay [16] in a line: optical density change of DRC41 E. coli – strain DRC41, OD650, 24 h, E. coli filamentation project, primary screen (AID 1093).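 Further: MC1000 strain lacking acrAB efflux and sulA so SOS filamentation is blocked; test concentration not given here.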 The settings on record: E. coli DRC41 growth, higher = more signal, called active from +8 up or from −8 down.
Assay [17] is described as follows: probe aLefty2 binding to arrayed compounds – biochemical, biotinylated probe, 635/667 nm fluorescence, primary screen (AID 1094).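 Further: score merges spot fluorescence near 667 nm with spot signal-to-noise ratio.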 The settings on record: small-molecule microarray, higher = more signal.
Assay [18] relates to Noggin (protein binding on small-molecule microarray). Kind of assay: small molecules binding Noggin protein – biochemical, 635/667 nm fluorescence, primary screen (AID 1095).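 Further: score merges 667 nm feature fluorescence with signal to noise over triplicate slides.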 The conditions noted are these: 635 nm fluorescence, higher = more signal.
Assay [19] addresses Neurogenic locus notch homolog protein 3 (Homo sapiens) (UniProt Q9UM47). Kind of assay: small molecules binding NOTCH3 protein – biochemical, 635/667 nm fluorescence, primary screen (AID 1096). The conditions noted are these: small-molecule microarray, 635 nm fluorescence, higher = more signal.
Assay [20] can be described thus: probe aEGFR binding to arrayed compounds – biochemical, biotinylated probe, 635/667 nm fluorescence, primary screen (AID 1097).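 Further: probe is a biotinylated anti-EGFR antibody binding compounds printed on slides; score combines fluorescence near 667 nm and signal to noise of each spot.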 The conditions noted are these: small-molecule microarray, higher = more signal.

Calls of active or inactive are those of the source.

Our source for the composite z-score and z-score values is PubChem BioAssay.

Torsin-1A-interacting protein 2 (Homo sapiens), sequence (Q8NFQ8 whole entry, looked up): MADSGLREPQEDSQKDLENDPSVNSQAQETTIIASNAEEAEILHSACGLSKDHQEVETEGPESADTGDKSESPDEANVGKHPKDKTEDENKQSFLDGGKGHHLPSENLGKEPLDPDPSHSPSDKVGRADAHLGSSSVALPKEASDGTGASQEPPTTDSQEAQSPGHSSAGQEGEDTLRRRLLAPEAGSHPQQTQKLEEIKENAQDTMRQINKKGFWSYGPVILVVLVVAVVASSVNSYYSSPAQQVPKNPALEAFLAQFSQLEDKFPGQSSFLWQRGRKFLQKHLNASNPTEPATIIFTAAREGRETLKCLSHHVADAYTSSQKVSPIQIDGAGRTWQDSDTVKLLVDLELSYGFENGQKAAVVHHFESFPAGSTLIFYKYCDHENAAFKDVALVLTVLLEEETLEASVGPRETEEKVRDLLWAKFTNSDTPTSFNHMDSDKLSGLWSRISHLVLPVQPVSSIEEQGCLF
Neurogenic locus notch homolog protein 2 (Homo sapiens), sequence (Q04721 whole entry, looked up, canonical isoform): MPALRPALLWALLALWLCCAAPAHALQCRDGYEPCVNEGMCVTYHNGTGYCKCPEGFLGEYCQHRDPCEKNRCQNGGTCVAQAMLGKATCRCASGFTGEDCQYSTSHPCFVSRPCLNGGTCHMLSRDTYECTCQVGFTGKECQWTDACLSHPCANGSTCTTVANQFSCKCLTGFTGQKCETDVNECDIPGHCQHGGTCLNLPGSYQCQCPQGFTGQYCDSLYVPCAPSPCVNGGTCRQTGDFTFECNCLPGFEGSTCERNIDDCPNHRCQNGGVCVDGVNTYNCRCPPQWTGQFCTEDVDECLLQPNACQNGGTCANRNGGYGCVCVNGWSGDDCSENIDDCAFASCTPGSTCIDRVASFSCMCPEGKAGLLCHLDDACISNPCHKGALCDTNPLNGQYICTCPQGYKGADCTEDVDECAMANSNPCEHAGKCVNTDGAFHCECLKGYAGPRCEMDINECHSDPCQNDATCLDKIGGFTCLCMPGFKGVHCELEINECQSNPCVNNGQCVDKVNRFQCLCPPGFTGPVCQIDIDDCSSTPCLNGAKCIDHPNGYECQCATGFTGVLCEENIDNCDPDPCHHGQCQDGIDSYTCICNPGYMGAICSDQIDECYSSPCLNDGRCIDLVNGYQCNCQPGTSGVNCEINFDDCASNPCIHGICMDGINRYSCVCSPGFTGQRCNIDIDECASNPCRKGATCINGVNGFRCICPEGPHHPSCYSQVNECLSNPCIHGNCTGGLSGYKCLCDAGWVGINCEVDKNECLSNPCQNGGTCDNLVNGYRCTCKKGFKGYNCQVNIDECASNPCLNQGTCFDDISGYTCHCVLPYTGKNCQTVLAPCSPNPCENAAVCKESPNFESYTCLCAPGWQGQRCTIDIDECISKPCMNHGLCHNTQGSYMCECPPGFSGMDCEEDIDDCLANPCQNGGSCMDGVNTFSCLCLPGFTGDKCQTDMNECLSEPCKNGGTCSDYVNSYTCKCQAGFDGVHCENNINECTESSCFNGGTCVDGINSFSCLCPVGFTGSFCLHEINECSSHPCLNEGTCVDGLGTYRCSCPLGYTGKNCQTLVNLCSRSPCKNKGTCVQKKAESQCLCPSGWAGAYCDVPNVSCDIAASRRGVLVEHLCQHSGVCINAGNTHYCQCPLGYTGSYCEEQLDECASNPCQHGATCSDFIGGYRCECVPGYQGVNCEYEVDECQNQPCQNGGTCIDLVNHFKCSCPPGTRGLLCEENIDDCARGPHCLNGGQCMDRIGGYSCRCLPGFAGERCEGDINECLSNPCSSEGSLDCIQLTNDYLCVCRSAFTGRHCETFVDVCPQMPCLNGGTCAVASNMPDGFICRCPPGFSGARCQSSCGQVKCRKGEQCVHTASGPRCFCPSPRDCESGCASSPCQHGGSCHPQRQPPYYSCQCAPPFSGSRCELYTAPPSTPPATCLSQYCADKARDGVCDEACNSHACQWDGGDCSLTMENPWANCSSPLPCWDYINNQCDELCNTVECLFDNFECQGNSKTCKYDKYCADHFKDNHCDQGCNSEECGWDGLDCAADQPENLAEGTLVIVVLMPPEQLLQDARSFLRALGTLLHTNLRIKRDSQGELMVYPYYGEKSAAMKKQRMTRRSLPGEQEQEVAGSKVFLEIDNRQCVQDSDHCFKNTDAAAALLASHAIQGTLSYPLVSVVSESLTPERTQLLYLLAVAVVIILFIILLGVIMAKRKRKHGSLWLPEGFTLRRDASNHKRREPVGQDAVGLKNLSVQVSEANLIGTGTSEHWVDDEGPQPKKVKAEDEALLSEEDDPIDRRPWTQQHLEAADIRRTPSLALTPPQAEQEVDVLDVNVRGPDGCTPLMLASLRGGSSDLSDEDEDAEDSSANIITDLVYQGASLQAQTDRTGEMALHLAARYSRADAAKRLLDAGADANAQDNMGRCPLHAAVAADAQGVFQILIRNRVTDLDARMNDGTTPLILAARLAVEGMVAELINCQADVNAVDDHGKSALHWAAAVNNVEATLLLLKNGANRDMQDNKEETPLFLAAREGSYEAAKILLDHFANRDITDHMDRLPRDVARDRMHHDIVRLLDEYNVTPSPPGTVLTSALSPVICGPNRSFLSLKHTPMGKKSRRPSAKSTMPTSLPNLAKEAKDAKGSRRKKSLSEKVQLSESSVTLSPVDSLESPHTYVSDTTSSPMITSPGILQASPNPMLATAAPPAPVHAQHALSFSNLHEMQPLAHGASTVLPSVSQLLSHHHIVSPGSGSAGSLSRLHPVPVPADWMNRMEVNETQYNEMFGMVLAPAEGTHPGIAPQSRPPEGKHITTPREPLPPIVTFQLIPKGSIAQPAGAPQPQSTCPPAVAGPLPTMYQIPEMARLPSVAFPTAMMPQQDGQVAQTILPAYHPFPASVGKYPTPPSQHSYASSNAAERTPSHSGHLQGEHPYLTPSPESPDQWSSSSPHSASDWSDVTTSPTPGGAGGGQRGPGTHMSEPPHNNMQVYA

As for `CC(C)(C)OC(=O)CC[C@]1(C(=O)NCc2ccccc2)N=C(c2ccc(OCCCO)cc2)O[C@H]1c1ccccc1CN=[N+]=[N-]`, the composite z-score in assay [1] is -0.0386; in [2], 0.357; in assay [3], 0.119; in assay [4] it was 0.618; in assay [5], 1.55; in assay [6], 1.22. The composite z-score in [7] is 1.31; in assay [9], 1.48; in [10], -0.0296; in [11], 1.54; in [15], 3.46; in assay [17] it was 0.214. The composite z-score is 1.2 in assay [18], 1.05 in assay [19] and 0.134 in assay [20]. Besides, the z-score in [8] is -2.07 (inactive); in assay [12] it was 0.133 (inactive); in [13], 0.0256 (inactive); in assay [14], 0.176 (inactive); in assay [16], 0.868 (inactive).

With `COC(=O)CCCCCCC(=O)Nc1ccc(NC(=O)CCCC[P+](c2ccccc2)(c2ccccc2)c2ccccc2)cc1`, the composite z-score is -0.493 in assay [1]; 0.725 in assay [2]; -0.0639 in assay [3]; 0.695 in assay [4]; 0.336 in [5]; -0.31 in [6]. The composite z-score in assay [7] is 0.166; in assay [9], 0.352; in [10] it was -0.0296; in assay [11] it was -0.148; in assay [15], -0.891; in assay [17], -0.232. Also, the composite z-score in [18] is 1.23; in assay [19], 0.973; in [20], 0.0042. Also, the z-score in assay [8] is 0.789 (inactive); in [12], -1.65 (inactive); in assay [13], -7.18 (inactive); in assay [14] it was -0.786 (inactive); in assay [16], -18.9 (active).

As to `CC1CC/C=C\[C@H]2OC34C=CCN(C(C)C)C(=O)[C@H]3N(CCCCCCO)C(=O)[C@@H]4C2C(=O)O1` (stereo not given in full), the composite z-score in [1] is 0.315; in assay [2], -0.671; in assay [3], -0.143; in [4], -0.178; in assay [5], -0.357; in [6], 1.06. The composite z-score in [7] was 0.147; in [9], -0.856; in assay [10], -0.304; in assay [11], -1.25; in assay [15], -1.42; in assay [17] it was -0.136. The composite z-score in [18] is -0.705; in [19], -0.514; in [20], -0.237. Further, the z-score was 0.286 (inactive) in assay [8]; -1.39 (inactive) in [12]; -0.482 (inactive) in assay [13]; -1.27 (inactive) in [14]; 2.5 (inactive) in assay [16].

Consider `CC(C)OC(=O)C=C1C[C@@H](c2ccc(C(F)(F)F)cc2)O[C@@H](c2ccc(C(F)(F)F)cc2)O1`, for which the composite z-score in [1] was -0.187; in assay [2], 1.92; in [3] it was -0.0288; in [4] it was 0.891; in assay [5] it was -0.316; in assay [6], 1.08. Also, the composite z-score was 1 in assay [7]; 0.0006 in assay [9]; -0.214 in [10]; 1.16 in assay [11]; 2.66 in [15]; -0.241 in assay [17]. For the same molecule, the composite z-score in [18] was 0.105; in [19], 0.324; in [20], -0.195. The z-score in assay [8] is 0.337 (inactive); in assay [12], -1.84 (inactive); in assay [13] it was -7.12 (inactive); in [14], -1.52 (inactive); in assay [16], 0.374 (inactive).

In the case of `Cc1ccc(S[C@]2(C(=O)O)CC(=O)N(Cc3ccccc3Cl)[C@@H]2c2ccc(CO)cc2I)cc1`, the composite z-score in [1] is 0.655; in [2], 0.39; in assay [3], 0.234; in [4], 0.107; in assay [5], -0.442; in assay [6], -0.0683. Also, the composite z-score in assay [7] was 1.09; in assay [9], 0.415; in assay [10], -0.624; in assay [11] it was 0.765; in [15], 0.198; in assay [17] it was -0.131. For the same molecule, the values for the composite z-score in assay [18], in [19] and in [20] were -0.678, -0.162 and 0.519, respectively. In addition, the z-score in assay [8] is 0.11 (inactive); in assay [12], -0.923 (inactive); in [13], -1.71 (inactive); in [14], 1.21 (inactive); in [16], -0.852 (inactive).
